Inconclusive results are not listed. A call without a number means that no potency is given here. A number with no mark means an inactive call. Activity calls are given as the source filed them. Calls follow the shape of the dose curve; as a rule, active = well fitted inhibition curve with a large enough effect; inconclusive = small, poorly fitted or top-dose-only effect; inactive = flat fitted curve, though single readings scatter.
Tests used:
ECU = assay: qHTS profiling for inhibitors of Plasmodium falciparum proliferation (AID 504749); also: potency is read from the fitted curve at half-maximal effect; settings: P. falciparum in erythrocytes, SYBR Green DNA, 72 h; series mostly up to 28.7 µM
Method in brief: (§1)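 Fluorescence of SYBR Green-bound parasite DNA, read at 485/535 nm, served as the growth measure. Infected erythrocytes were cultured with compound 72 h; artemisinin (0.29 uM) and DMSO wells defined the normalization range.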

FAB9 = assay: as above; settings: P. falciparum in erythrocytes, SYBR Green DNA, 72 h; series mostly up to 28.7 µM
Method in brief: as §1

GB4 = assay: as above; settings: P. falciparum in erythrocytes, SYBR Green DNA, 72 h; series mostly up to 28.7 µM
Method in brief: as §1

HB3 = assay: as above; settings: P. falciparum in erythrocytes, SYBR Green DNA, 72 h; series mostly up to 28.7 µM
Method in brief: as §1

ICS = assay: as above; settings: P. falciparum in erythrocytes, SYBR Green DNA, 72 h; series mostly up to 28.7 µM
Method in brief: as §1

JCK = assay: as above; settings: P. falciparum in erythrocytes, SYBR Green DNA, 72 h; series mostly up to 28.7 µM
Method in brief: as §1

N140 = assay: as above; settings: P. falciparum in erythrocytes, SYBR Green DNA, 72 h; series mostly up to 28.7 µM
Method in brief: as §1

P93_24 = assay: as above; settings: P. falciparum in erythrocytes, SYBR Green DNA, 72 h; series mostly up to 28.7 µM
Method in brief: as §1

P94_40 = assay: as above; settings: P. falciparum in erythrocytes, SYBR Green DNA, 72 h; series mostly up to 28.7 µM
Method in brief: as §1

PAD = assay: as above; settings: P. falciparum in erythrocytes, SYBR Green DNA, 72 h; series mostly up to 28.7 µM
Method in brief: as §1

PC15 = assay: as above; settings: P. falciparum in erythrocytes, SYBR Green DNA, 72 h; series mostly up to 28.7 µM
Method in brief: as §1

PC26 = assay: as above; settings: P. falciparum in erythrocytes, SYBR Green DNA, 72 h; series mostly up to 28.7 µM
Method in brief: as §1

PC49 = assay: as above; settings: P. falciparum in erythrocytes, SYBR Green DNA, 72 h; series mostly up to 28.7 µM
Method in brief: as §1

SC27B = assay: as above; settings: P. falciparum in erythrocytes, SYBR Green DNA, 72 h; series mostly up to 28.7 µM
Method in brief: as §1

TAB109 = assay: as above; settings: P. falciparum in erythrocytes, SYBR Green DNA, 72 h; series mostly up to 28.7 µM
Method in brief: as §1

TAB113 = assay: as above; settings: P. falciparum in erythrocytes, SYBR Green DNA, 72 h; series mostly up to 28.7 µM
Method in brief: as §1

TAB165 = assay: as above; settings: P. falciparum in erythrocytes, SYBR Green DNA, 72 h; series mostly up to 28.7 µM
Method in brief: as §1

W2 = assay: as above; settings: P. falciparum in erythrocytes, SYBR Green DNA, 72 h; series mostly up to 28.7 µM
Method in brief: as §1

CRL-7250 = normal cell line; assay: Cytotoxic Profiling of Annotated Libraries Using Quantitative High-Throughput Screening (AID 1296008); settings: Five cell lines viability, CellTiter-Glo ATP luminescence, 48-72 h; active compounds read low
Method in brief: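 Compounds were pin-transferred onto cells and incubated 48 or 72 hr at 37 degree Celsius, 95% humidity. CellTiter-Glo was added, plates sat 10 min at room temperature, then ATP-coupled luminescence was imaged as the viability read-out.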
Also: nearly all actives have a fitted effect of over 60% in size.

| SMILES | Potency (ECU) | Potency (FAB9) | Potency (GB4) | Potency (HB3) | Potency (ICS) | Potency (JCK) | Potency (N140) | Potency (P93_24) | Potency (P94_40) | Potency (PAD) | Potency (PC15) | Potency (PC26) | Potency (PC49) | Potency (SC27B) | Potency (TAB109) | Potency (TAB113) | Potency (TAB165) | Potency (W2) | max response (CRL-7250) [%] |
| --- | --- | --- | --- | --- | --- | --- | --- | --- | --- | --- | --- | --- | --- | --- | --- | --- | --- | --- | --- |
| O=C(NCCNCC(O)COc1ccc(O)cc1)N1CCOCC1 (centres undefined) | inactive | inactive | inactive | inactive | inactive | inactive | inactive | inactive | inactive | inactive | inactive | inactive | inactive | inactive | inactive | inactive | inactive | – | – |
| CCCCC[C@H](O)/C=C/[C@H]1[C@H](O)CC(=O)[C@@H]1C/C=C\CCCC(=O)O | inactive | inactive | inactive | inactive | inactive | inactive | inactive | inactive | inactive | inactive | inactive | inactive | inactive | inactive | inactive | inactive | inactive | – | – |
| CC(C)(Oc1ccc(C2CCCc3ccccc32)cc1)C(=O)O (centres undefined) | inactive | inactive | inactive | inactive | inactive | inactive | inactive | inactive | inactive | inactive | inactive | inactive | inactive | inactive | inactive | inactive | inactive | inactive | – |
| CC(=O)Oc1cccc2c1C(=O)c1c(OC(C)=O)cc(C(=O)O)cc1C2=O | inactive | inactive | inactive | inactive | inactive | inactive | – | inactive | inactive | inactive | inactive | inactive | inactive | inactive | inactive | inactive | inactive | inactive | -18.7 |
| C=C1CC[C@H](O)CC1=C/C=C1\CCC[C@]2(C)[C@@H]([C@H](C)/C=C/[C@H](C)C(C)C)CC[C@@H]12 | – | – | – | – | – | – | – | – | – | – | – | – | – | – | – | – | – | – | -11.3 |
| O=C(O)Cc1nn(Cc2ccc(Br)cc2F)c(=O)c2ccccc12 | inactive | inactive | inactive | inactive | inactive | inactive | inactive | inactive | inactive | inactive | inactive | inactive | inactive | inactive | inactive | inactive | inactive | inactive | – |
| CC(=O)Nc1ccc(OC(=O)c2ccccc2O)cc1 | inactive | inactive | inactive | inactive | inactive | inactive | inactive | inactive | inactive | inactive | inactive | inactive | inactive | inactive | inactive | inactive | inactive | inactive | – |
| CCOC(=O)Cc1ccc(-c2ccccc2)cc1 | inactive | inactive | inactive | inactive | inactive | inactive | 224 nM (active) | inactive | inactive | inactive | inactive | inactive | inactive | inactive | inactive | inactive | inactive | inactive | – |
| Cc1ccc(S(=O)(=O)O)cc1C | inactive | inactive | inactive | inactive | inactive | inactive | inactive | inactive | inactive | inactive | inactive | inactive | inactive | inactive | inactive | inactive | inactive | inactive | – |
| CC(C)[C@H](N)C(=O)OCC(CO)OCn1cnc2c(=O)[nH]c(N)nc21 (some centres undefined) | inactive | inactive | inactive | inactive | inactive | inactive | inactive | inactive | inactive | inactive | inactive | inactive | inactive | inactive | inactive | inactive | inactive | inactive | – |
| CC(C)c1nc(N(C)S(C)(=O)=O)nc(-c2ccc(F)cc2)c1/C=C/C(O)CC(O)CC(=O)O (centres undefined) | inactive | inactive | inactive | inactive | inactive | inactive | inactive | inactive | inactive | inactive | inactive | inactive | inactive | inactive | inactive | inactive | inactive | inactive | – |
| CCC(C(=O)NC(N)=O)c1ccccc1 (centres undefined) | inactive | inactive | inactive | inactive | inactive | inactive | inactive | inactive | inactive | inactive | inactive | inactive | inactive | inactive | inactive | inactive | inactive | inactive | – |
| CCC(O)c1ccccc1 (centres undefined) | inactive | inactive | inactive | inactive | inactive | inactive | inactive | inactive | inactive | inactive | inactive | inactive | inactive | inactive | inactive | inactive | inactive | inactive | – |
| CC(=O)N[C@@H]1C(O[C@H]2O[C@H](C(=O)O)C(O)[C@H](O)[C@H]2O)[C@H](O)[C@@H](CO)O[C@H]1O[C@@H]1C(C(=O)O)O[C@@H](O[C@H]2[C@H](O)[C@@H](CO)OC(O)[C@@H]2NC(C)=O)[C@H](O)[C@H]1O (some centres undefined) | inactive | inactive | inactive | inactive | inactive | inactive | inactive | inactive | inactive | inactive | inactive | inactive | inactive | inactive | inactive | inactive | inactive | inactive | – |
| c1ccc(-n2cnnn2)cc1 | inactive | inactive | inactive | inactive | inactive | inactive | inactive | inactive | inactive | inactive | inactive | inactive | inactive | inactive | inactive | inactive | inactive | inactive | – |
| CCOC(=S)SSC(=S)OCC | inactive | inactive | inactive | inactive | inactive | inactive | inactive | inactive | inactive | inactive | inactive | inactive | inactive | inactive | inactive | inactive | inactive | inactive | – |

From PubChem BioAssay (NCATS)
